{"source": "PubChem BioAssay", "note": "Values without a mark were called inactive. No rule for the calls is given here."}
{"biological_target": "Pantothenate synthetase (Mycobacterium tuberculosis (strain ATCC 25618 / H37Rv)) (UniProt P9WIL5)", "sequence (P9WIL5 whole entry, looked up)": "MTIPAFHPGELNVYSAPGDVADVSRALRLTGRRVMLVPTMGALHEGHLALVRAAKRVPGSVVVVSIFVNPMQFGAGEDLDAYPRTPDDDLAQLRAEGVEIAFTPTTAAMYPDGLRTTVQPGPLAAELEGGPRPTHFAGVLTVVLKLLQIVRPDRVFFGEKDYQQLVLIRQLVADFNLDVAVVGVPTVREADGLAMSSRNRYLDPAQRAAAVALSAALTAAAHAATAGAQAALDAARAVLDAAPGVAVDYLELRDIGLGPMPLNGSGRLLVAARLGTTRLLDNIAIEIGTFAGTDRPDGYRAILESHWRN", "test": "Coupled enzyme confirmation of inhibitors against recombinant Mtb PanC (AID 375);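 also: 0% = full reaction with vehicle and 100% = no enzyme background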", "conditions": "coupled enzyme assay; at 10 µM, stronger effect = higher value", "units": {"inhibition": "%"}}
{"smiles": "Cc1cc2c(c(=O)o1)C(C13C=CC(CC1)C3)C(C#N)=C(N)O2", "note": "(stereo not given)", "inhibition": 0}
{"smiles": "CCSc1nnc(N2C(=O)CC(c3ccsc3)C3=C2CC(C)(C)CC3=O)s1", "note": "(stereo not given)", "inhibition": 0}
{"smiles": "Cc1ccc(N2CCN(c3ccc(C)cc3)C(CC(=O)O)C2=O)cc1", "note": "(stereo not given)", "inhibition": 7}
{"smiles": "CCOC(=O)CNC(=O)CSc1ncnc2c1cnn2-c1ccccc1", "inhibition": 0}
{"smiles": "Cc1ccc(-n2c3c(cc(C(=O)O)c2=O)C(=O)CC(C)(C)C3)cc1", "inhibition": 3}
{"smiles": "CC1(C(=O)NC2CCCCC2)CCC(=O)N1Cc1cccs1", "note": "(stereo not given)", "inhibition": 0}
{"smiles": "CC1Cc2nc(SCC(=O)Nc3nccs3)n(C)c(=O)c2S1", "note": "(stereo not given)", "inhibition": 0}
{"smiles": "CCCCNC(=O)NS(=O)(=O)c1ccc(C)cc1", "inhibition": 0}
{"smiles": "COc1ccc(CNC(=O)c2cc(-c3ccc(OC)c(OC)c3)on2)cc1", "inhibition": 3}
{"smiles": "Cc1cccc(N2CCN(C(=O)c3cc4ccccc4oc3=O)CC2)c1C", "inhibition": 0}
{"smiles": "Cc1ccc(S(=O)(=O)NCCOC(=O)Nc2sc(=S)n(C)c2C)cc1", "inhibition": 0}
{"smiles": "COc1ccc2nc(N3CCC(C)CC3)c(C#N)cc2c1", "inhibition": 7}
{"smiles": "O=C(Cn1cc2c(n1)CCCC2)NCCc1ccccc1", "inhibition": 0}
{"smiles": "COc1ccc(CNC(=O)COC(=O)c2n[nH]c3ccccc23)cc1OC", "inhibition": 7}
{"smiles": "CCOC(=O)N1CCN(C(=O)Cn2ncn3nc(-c4cccs4)cc3c2=O)CC1", "inhibition": 0}
{"smiles": "CCOc1ccc(N(CC)C(=O)COc2cc(=O)n(C)c3ccccc23)cc1", "inhibition": 0}
{"smiles": "CCn1c(SCC(=O)Nc2ccc(C(C)=O)cc2)nc2ccccc21", "inhibition": 3}
{"smiles": "CCOC(=O)c1ccc(Oc2nc(NC)nc(OC)n2)cc1", "inhibition": 0}
{"smiles": "O=C(NCCCN1CCCC1=O)c1cccnc1", "inhibition": 4}
{"smiles": "CC(=O)[C@H]1CC[C@H]2[C@@H]3CCC4=CC(=O)CC[C@]4(C)[C@H]3CC[C@]12C", "inhibition": 5}
{"smiles": "COc1ccc2c(C(F)(F)F)cc(=O)oc2c1C", "inhibition": 1}
{"smiles": "COC(=O)c1ccccc1NC1c2ccccc2C(=O)N1c1cccnc1", "note": "(stereo not given)", "inhibition": 0}
{"smiles": "CCOC(=O)c1nnn(-c2nonc2NC(C)=O)c1C", "inhibition": 8}
{"smiles": "COc1cc2[nH]c(=O)n(CCC(=O)N3CCc4ccccc4C3)c(=O)c2cc1OC", "inhibition": 0}
{"smiles": "CCCCOc1ccc(-c2ncc(C(=O)OCC)c(N)n2)cc1", "inhibition": 11}
{"smiles": "O=C(CSc1nnc(COc2ccc(Cl)cc2)o1)OC1CCCCC1", "inhibition": 0}
{"smiles": "COc1cc(C(c2sc3nc(C)nn3c2O)N2CC(C)CC(C)C2)cc(OC)c1OC", "note": "(stereo not given)", "inhibition": 0}
{"smiles": "CC(=O)Nc1cccc(NC(=O)CSc2nnnn2C)c1", "inhibition": 0}
{"smiles": "Cc1ccnc(N2CCN(C(=O)CSc3nc4ccccc4nc3N3CCCCC3)CC2)c1", "inhibition": 1}
{"smiles": "COc1cccc(C2CC(=O)Nc3cc4c(cc32)OCCO4)c1OC(C)C", "note": "(stereo not given)", "inhibition": 1}
{"smiles": "O=C(CCCn1c(=O)[nH]c2ccsc2c1=O)N1CCN(c2ccccn2)CC1", "inhibition": 3}
{"smiles": "CCOc1ccc2cc(C#N)c(SCC(=O)N3CCCC3)nc2c1", "inhibition": 0}
{"smiles": "CCOC(=O)N1CCC(n2c(SCC(=O)NCc3ccco3)nc3ccsc3c2=O)CC1", "inhibition": 0}
{"smiles": "O=C(NCC(=O)N1CCC(N2CCCCC2)CC1)C1CCCCC1", "inhibition": 3}
{"smiles": "CCOc1ccccc1C(=O)NC(C)c1ccc2c(c1)OCO2", "note": "(stereo not given)", "inhibition": 0}
{"smiles": "COc1ccc(OC)c(C2CC(=O)NC(SC)=C2C#N)c1", "note": "(stereo not given)", "inhibition": 5}
{"smiles": "COc1cc(C2c3c(oc4c(C)cc(C)cc4c3=O)C(=O)N2Cc2cccnc2)cc(OC)c1OC", "note": "(stereo not given)", "inhibition": 2}
{"smiles": "COC(=O)C(C)NC(=O)C12CC3CC(CC(C3)C1)C2", "note": "(stereo not given)", "inhibition": 0}
{"smiles": "O=C(O)CSc1ncn[nH]1", "inhibition": 0}
{"smiles": "CCn1c(SCC(=O)c2ccc3c(c2)OCCO3)nnc1-c1ccco1", "inhibition": 11}
